Each structure is given as a SMILES string. Hit rate of the full screen: of about 320,000 compounds, about 1,200 (0.38%) were called active. What follows is part of a selection rich in actives, with near analogues and random picks from the rest. Unmarked numbers belong to inactive results.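 The calls were made as follows: active = inhibition above the screen-wide mean plus 3 SD, limit set per campaign (cut at about 26% in these data); inactive = the rest.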

In general, inhibition refers to the drop in the measured response relative to a control, in per cent.

The assay deals with Acyl-protein thioesterase 2 (Homo sapiens) (UniProt O95372). As to the kind of experiment: inhibition of human lysophospholipase 2 – biochemical, fluorescence polarization, FP-Rh probe ABPP, counter-screen for PME1 inhibitor project, primary screen (AID 2177).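 Also: 0% = LYPLA2 with DMSO and 100% = wells lacking LYPLA2 enzyme.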 Particulars: recombinant LYPLA2, FP-Rh probe fluorescence polarization; at 5.9 µM; active compounds read high. A general note: Polarisation of emitted light reports the rotation of a fluorescent probe.
Sequence of Acyl-protein thioesterase 2 (Homo sapiens) (O95372 whole entry, looked up): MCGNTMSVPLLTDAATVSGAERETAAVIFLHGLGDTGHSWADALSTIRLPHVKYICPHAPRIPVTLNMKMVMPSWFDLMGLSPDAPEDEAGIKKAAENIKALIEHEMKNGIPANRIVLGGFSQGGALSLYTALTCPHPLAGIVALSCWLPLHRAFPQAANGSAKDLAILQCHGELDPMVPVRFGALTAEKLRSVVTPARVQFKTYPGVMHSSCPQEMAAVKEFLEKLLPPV
For the compound `Cc1cccc(C)c1OCC(O)CN1CCCCC1` (centres undefined), the inhibition was -4.51%. `O=C(c1ccc(F)c(S(=O)(=O)N2CCOCC2)c1)N(CCc1ccccc1)Cc1ccccc1`: the inhibition was 5.14%.

For `O=[N+]([O-])c1ccc(N2CCN(CC(O)COc3ccccc3)CC2)cc1` (centres undefined), the inhibition is 29.5% (active). As for `COC(=O)/C(=C1\Oc2ccc(C(C)(C)C)cc2S1)C(F)(F)F`, the figure is -3.77%; as for `CCC1CCCCN1C(=O)CSc1nc2c(c(=O)n(C)c(=O)n2C)n1C` (centres undefined), 1.22%.

In the case of `O=C(c1cccs1)C1C(c2ccc(Br)cc2)NC(=S)NC1(O)C(F)(F)F` (centres undefined), the inhibition was -1.56%.

As for `c1ccc(CSc2ncnc3c2sc2nc(N4CCOCC4)c4c(c23)CCCC4)cc1`, the inhibition is 1.88%. Regarding `COc1ccc(C(C#N)Nc2ccccc2C)cc1` (centres undefined), the inhibition is 2.16%. Regarding `COc1ccc(C(=O)OCC(=O)NC(=O)CCSc2ccccc2)cc1`, the inhibition is 28.6% (active). Turning to `CC(=O)N1c2ccc(S(=O)(=O)N3CCC(C(=O)N4CCN(c5ccccc5)CC4)CC3)cc2CC1C` (centres undefined), the inhibition is 58% (active). Turning to `N#Cc1ccc(C2=CC(=O)C[C@H](c3ccc(Cl)cc3)C2)cc1`, the inhibition was 43.3% (active). `Cc1ccccc1C(=O)N1CCN(c2ccc(NC(=O)c3cccs3)cc2)CC1`: the inhibition is 2.59%. In the case of `COCCOC(=O)C1=C(C)NC(=O)NC1c1ccc(Cl)cc1` (centres undefined), the inhibition is 3.24%.

`O=C(CSc1nnc(-c2ccc([N+](=O)[O-])cc2)o1)Nc1ccccn1`: the inhibition was 0.49%. With `CCN(CC)CCCNC(=O)Cn1cnc2sc(C)c(S(=O)(=O)N3CCN(c4ncccn4)CC3)c2c1=O`, the inhibition was 4.51%. `O=C(Oc1ccc(Br)cc1)c1cccnc1`: the inhibition is 1.78%.

`Cc1cc(C)c(C#N)c(SCc2ccccc2C(=O)O)n1`: the inhibition is 1.89%. Take `COc1ccc(C2(CNC(=O)C(c3ccccc3)c3ccccc3)CCOCC2)cc1OC`: the inhibition was 0.76%. Regarding `CCCCC[C@H]1CN(C2CCCCC2)C(=O)[C@@H]1CC(=O)NCc1ccc(OC)cc1`, the inhibition is -3.9%. As to `Cc1scc(C(=O)NNC(=S)NCC(C)C)c1C`, the inhibition is 8.57%. With `O=C(CSCc1ccc([N+](=O)[O-])cc1)Nc1cccc(C(=O)Nc2ccccc2C(=O)O)c1`, the inhibition was -6.72%. As to `Oc1c(C(c2cccs2)N2CCN(c3ccc(F)cc3)CC2)sc2ncnn12` (centres undefined), the inhibition is -5.69%. Consider `Cc1ccc(/C=N/NC(=O)C(NC(=O)c2ccccc2)c2n[nH]c(=O)c3ccccc23)cc1` (centres undefined), for which the inhibition is 40.8% (active). In the case of `O=C1OCC2=C1C(c1ccccc1)CC(=O)N2c1cccc(F)c1` (centres undefined) it was 0.97%; in that of `O=C(C(c1ccccc1)c1ccccc1)N1CCN(CC(O)COc2ccccc2)CC1` (centres undefined), 1.24%.

Regarding `Cc1ccc(NC(=O)C(c2ccccc2)N2CCN(C(=O)c3ccco3)CC2)cc1` (centres undefined), the inhibition was 0.07%. As for `Cc1cc(OCCCN2CCN(Cc3ccccc3)CC2)ccc1[N+](=O)[O-]`, the figure is 34.3% (active); as for `COc1ccccc1C(=O)NC(CCSC)C(=O)NNC(=O)c1ccccc1C` (centres undefined), -3.19%. On to `COc1cccc(NC(=O)c2ccc(Cn3cc([N+](=O)[O-])cn3)o2)c1`, for which the inhibition is 4.62%. In the case of `CCOC(=O)CSc1nnc(-c2ccc([N+](=O)[O-])cc2)o1` it was -0.42%. For the compound `CCOCCCN(C)C1CCN(C(=O)c2oc3ccccc3c2NC(=O)COc2cccc(C)c2)CC1`, the inhibition was -6.18%. On to `CCOc1cc(S(=O)(=O)NCc2ccc3c(c2)OCO3)ccc1F`, for which the inhibition is 7.67%. In the case of `N#Cc1cc([N+](=O)[O-])ccc1Oc1cccc(/C=N/NC(=O)c2ccc(Cl)cc2)c1`, the inhibition is 36.9% (active). As for `OC(COc1ccc2c(c1)CCC2)CN1CCN(c2cccc(Cl)c2)CC1` (centres undefined), the figure is 20.1%.

Consider `COc1ccc(N2CCN(C(=O)c3ccc(N4CCCCS4(=O)=O)cc3)CC2)cc1`, for which the inhibition was 63% (active). In the case of `O=C(Cc1ccccn1)c1ccc(O)cc1O` it was -2.59%; in that of `COc1ccc(C2=NOC3(CC(=O)N(c4ccc(Cl)cc4)C3=O)C2)c(OC)c1` (centres undefined), 7.09%; in that of `O=C(NC(Cc1ccccc1)C(=O)O)/C(=C\c1ccccc1)NC(=O)c1ccco1` (centres undefined), 1.3%. As for `CC(=O)c1ccc(N2CCN(S(=O)(=O)c3ccc4c(c3)CC(=O)N4C)CC2)cc1`, the inhibition is 4.78%.

Consider `CCCn1c(NC(=O)C23CC4CC(CC(O)(C4)C2)C3)nc2ccccc21`, for which the inhibition was -2.06%.

Consider `CCCCCC1CCC(c2nnc(SCC(C)=O)o2)CC1` (centres undefined), for which the inhibition is 34.9% (active). In the case of `O=C(Cc1ccc(-n2c(=O)[nH]c3ccccc3c2=O)cc1)N1CCN(c2cccc(Cl)c2)CC1`, the inhibition was 50.8% (active). On to `O=C(CCN1CCCO1)N1CCCC(N2CCN(c3cccc(C(F)(F)F)c3)CC2)C1` (centres undefined), for which the inhibition was 4.25%. As for `CC(=O)c1ccc(N2CCN(C(=O)C3CCN(S(=O)(=O)c4ccc5c(c4)CC(C)N5C(=O)C4CC4)CC3)CC2)cc1` (centres undefined), the inhibition was 75% (active). For the compound `CN(CCC(=O)Nc1cc(S(=O)(=O)N(C)C)ccc1Cl)CC(=O)Nc1ccc(F)cc1`, the inhibition was -4.23%. In the case of `Oc1ccc(N=Cc2sc3ccccc3c2Cl)cc1` it was 7.6%; in that of `CC(=O)N1c2ccc(S(=O)(=O)N3CCC(C(=O)NC4CCCC(C)C4C)CC3)cc2CC1C` (centres undefined), -4.4%; in that of `O=C(Nc1ccc(N2CCN(C(=O)c3cccs3)CC2)cc1)c1cccnc1Cl`, 35.9% (active).

As for `CC(C)C1Nc2c(C(=O)O)cccc2C(Nc2ccccc2C(=O)O)C1(C)C` (centres undefined), the inhibition is 1.52%. With `COC(=O)c1ccc(CN2CCCC(C(=O)Nc3cccc(-n4cnnn4)c3)C2)cc1` (centres undefined), the inhibition was 2.89%. In the case of `O=C1C2CCCN2C(=O)N1CCCCN1CCN(c2cccc(C(F)(F)F)c2)CC1` (centres undefined), the inhibition was 64.2% (active). On to `CCCCCc1c(C)nc(N2CCN(Cc3ccc4c(c3)OCO4)CC2)[nH]c1=O`, for which the inhibition is -5.68%. In the case of `O=C(NCCSCc1ccccc1)c1ccc(Cl)c(S(=O)(=O)N2CCOCC2)c1`, the inhibition is 1.96%. In the case of `Cc1ccc(/C=C/C(=O)OCC(=O)Nc2cccnc2Cl)cc1` it was 7.22%. On to `O=S(=O)(Nc1ccc(Cl)cn1)c1cnc(Cl)c(Br)c1`, for which the inhibition was 2.67%. In the case of `O=C(COc1ccc(Cl)cc1)N1CCN(S(=O)(=O)c2ccc(Cl)cc2)CC1` it was -0.85%; in that of `Nc1nnc(SCC(=O)NC2CCCc3ccccc32)s1` (centres undefined), -1.96%.

Regarding `O=C(Nc1ccccc1F)c1ccc(Cn2cc(Br)cn2)cc1`, the inhibition is -5.94%.

As to `Cc1csc2nc(COC(=O)c3cccc(N(C)C)c3)cc(=O)n12`, the inhibition was 6.85%. Consider `COC(=O)c1ccccc1NC(=O)CN(Cc1ccccc1)S(C)(=O)=O`, for which the inhibition was -8.82%.

Turning to `COc1ccccc1CNC(=O)C1CCN(S(=O)(=O)c2ccc3c(c2)CC(C)N3C(=O)C2CC2)CC1` (centres undefined), the inhibition was 14.5%.

Regarding `CCC(CC)COC(=O)C1=C(C)NC(=O)NC1c1ccc([N+](=O)[O-])cc1` (centres undefined), the inhibition is 28.8% (active). In the case of `CC(=O)Nc1cccc(-c2csc(Nc3cccc(C)n3)n2)c1` it was 2.92%. Turning to `O=S(=O)(Nc1ccc2[nH]ncc2c1)c1ccccc1Cl`, the inhibition was -3.28%. In the case of `O=C(CCCN1C(=O)c2cccc3cccc(c23)C1=O)N1CCN(Cc2ccc3c(c2)OCO3)CC1`, the inhibition was 64.2% (active). `O=c1c(-c2ccc3c(c2)OCCO3)c(C(F)(F)F)oc2cc(O)cc(O)c12`: the inhibition was 3.69%. As to `CCN(C(=O)C1CCCN(c2nc(-c3ccc(OC)cc3)no2)C1)c1ccc(OC)cc1` (centres undefined), the inhibition was 1.52%. Regarding `CN(CC(=O)NCCc1ccccc1)S(=O)(=O)c1cnc[nH]1`, the inhibition was -2.19%.

On to `Cc1sc2ncnc(N3CCC(C(=O)Nc4ccc(F)cc4Cl)CC3)c2c1C`, for which the inhibition is -1.19%. As to `Cc1ccccc1OCC(O)CN1CCN(c2ccccn2)CC1` (centres undefined), the inhibition is -3.92%. For the compound `Cc1cc(C)c(S(=O)(=O)N2CCC(C(=O)OCc3c(C)noc3C)CC2)c(C)c1`, the inhibition is 5.23%.

Turning to `O=C(CNc1ccc(F)cc1F)NC(=O)NCc1ccco1`, the inhibition is -3.47%. Turning to `COc1cccc(-c2nc(CS(=O)CC(=O)NCc3ccc(F)cc3)c(C)o2)c1` (centres undefined), the inhibition is 10.6%.

As to `COc1ccc(-c2nc(CS(=O)CC(=O)NCc3ccccc3)c(C)o2)cc1OC` (centres undefined), the inhibition is 0.93%. As for `O=C(CC1SC(N2CCCC2)=NC1=O)Nc1ccc(C(=O)NCCc2ccc(F)cc2)cc1` (centres undefined), the inhibition is 34.5% (active). With `CCN(CC)CCNC(=O)Cn1cnc2sc(C)c(S(=O)(=O)N3CCOCC3)c2c1=O`, the inhibition was -2.7%. Consider `Cc1nn(CC(=O)Nc2ccc3c(c2)OCO3)c(C)c1[N+](=O)[O-]`, for which the inhibition is 3.02%. With `NS(=O)(=O)c1ccc(N=Nc2c(O)[nH]c3ccc(Br)cc23)cc1`, the inhibition was 1.06%. With `O=c1[nH]c2cccnc2n1-c1ccc([N+](=O)[O-])cc1`, the inhibition is 0.99%.

Consider `O=C(Nc1ccncc1)c1ccccc1[N+](=O)[O-]`, for which the inhibition was 2.96%. `COc1cc(NS(=O)(=O)c2ccc3ccccc3c2)c2ncccc2c1`: the inhibition is -11.9%. Regarding `CN(CCc1ccccn1)C(=O)c1ccc(OC2CCN(CCc3ccccc3)CC2)cc1`, the inhibition is 33.7% (active). In the case of `COC(=O)c1cc(NC(=O)c2cccnc2)ccc1N1CCOCC1` it was 2.91%; in that of `COc1ccc(CN(C)C(=O)Cc2ccsc2)c(OC)c1OC`, 4.71%; in that of `Cc1ccc(C(c2sc3nc(C)nn3c2O)N2CCN(c3ccccc3)CC2)cc1` (centres undefined), 1.64%.

In the case of `O=C(COc1ccccc1)Nc1ccc(N2CCN(C(=O)c3cccs3)CC2)cc1`, the inhibition was 7.89%. Consider `Cc1nn(-c2ccccc2)c2c1c(C)c(CCC(=O)NCC1CCCO1)c(=O)n2C` (centres undefined), for which the inhibition is 0.8%.

Regarding `O=C(Nc1ccc(N2CCN(C(=O)c3ccccc3)CC2)c(Cl)c1)c1ncn[nH]1`, the inhibition was 14.6%. As for `CCN1C(=O)[C@H]2[C@@H](c3ccc(-c4ccc(OC)cc4)cc3)N[C@@](Cc3ccccc3)(C(=O)OC)[C@H]2C1=O`, the figure is 6.99%; as for `O=C(Nc1ccc([N+](=O)[O-])cc1)OCCc1ccccn1`, 1.34%; as for `COc1ccc(CCNc2nc(-c3cccc(NC(C)=O)c3)cs2)cc1OC`, 31.9% (active). With `Cc1cc(C)n(CC(=O)Nc2ccc([N+](=O)[O-])cc2)n1`, the inhibition is -3.9%. With `Nc1[nH][nH]c(=O)c1N=Nc1ccc2c(c1)OCO2`, the inhibition is 28.4% (active). With `Cc1ccc(C(c2sc3nc(C)nn3c2O)N2CCN(c3ccc(F)cc3)CC2)cc1` (centres undefined), the inhibition is 36.7% (active).

The values are drawn from PubChem BioAssay AID2177 (The Scripps Research Institute Molecular Screening Center, 2009).
